In PubChem BioAssay (NCATS) one finds Potency and outcome data, which are given here for 30 compounds.

Each structure is given as a SMILES string. Records with an inconclusive call do not appear. Activity calls are given as the source filed them. Calls come from the whole dose curve; as a rule, active = well fitted curve in the direction sought with a large enough effect; inconclusive = small, poorly fitted or top-dose-only effect, or another doubt; inactive = no such curve, though single readings can be large; an effect the other way counts as inactive or inconclusive.

A short description of experiment [1]: qHTS to identify inhibitors of the type 1 interferon - major histocompatibility complex class I in skeletal muscle: primary screen against the NCATS LOPAC collection (AID 1347405).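 Note: lytic HiBiT luminescence reporting HLA-B protein level.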 Note: potency is the fitted concentration of half-maximal effect. An outline of the steps:
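CRISPR-engineered immortalized human myoblasts (C25cl48) with HiBiT fused to endogenous HLA-B*08:01, stimulated with 4 ng/ml IFN-beta. LOPAC compounds tested as a 7-point 1:4.3 titration (top 46 uM final), 24 h at 37 C; lytic HiBiT luminescence read.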

Experiment [2] is described as follows: qHTS for inhibitors of adenylyl cyclases using a fission yeast platform: a pilot screen against the NCATS LOPAC library (AID 1347410). An outline of the steps:
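Read-out: fbp1-GFP fluorescence by laser scanning cytometry (488 nm laser), a gain of signal when AC/cAMP-PKA signalling is inhibited. Strain CHP2027 expressing AC9, GNAS and PDE4D2; compounds at up to 57 µM; 18 h, 30C.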

Experiment [3] can be described thus: Validation qHTS assay for inhibitors of Activation Induced Cytidine Deaminase (AID): UDG Counterscreen signal (AID 1347427). An outline of the steps: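 Counterscreen read of UDG activity (2 U/mL, 4/3x) in the FRET deamination format with AID (1 uM, 4/3x), DJC20/DJC23 substrates (250 nM, 4x), 4 h at room temperature. NaOH stop, fluorescence at 560 ex/665 em.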

Experiment [4] deals with Single-stranded DNA cytosine deaminase (Homo sapiens) (UniProt Q9GZX7). The experiment in a line: Validation qHTS assay for inhibitors of Activation Induced Cytidine Deaminase (AID): AID signal (AID 1347429). An outline of the steps:
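FRET deamination assay: 1 uM AID (4/3x stock) with UDG, compound up to 114 uM, then 250 nM DJC20/DJC23 substrate (4x stock) for 4 hr at room temperature. NaOH added, 30 min; fluorescence read 540/590 nm.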

The nature of experiment [5]: Primary qHTS for inhibitors of La Crosse Virus (LACV) - induced cell death in SH-SY5Y cells (AID 1508616).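 Note: top concentration of the series differs between compounds; higher means more rescue of cells from virus-induced death.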 In outline: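 SH-SY5Y cells (6000/well) plated 24 h, then given compounds by pin transfer and LACV at 0.01 MOI for 6 days at 37C. Viability measured by ATPLite luminescence, normalized to infected DMSO and uninfected DMSO.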
For experiment [6], the target named is Calcium and integrin-binding protein 1 (Homo sapiens) (UniProt Q99828). The experiment in a line: Validation qHTS for Identification of Calcium Integrin Binding protein 1 (CIB1) Competitor (AID 1508618). In outline:
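Fluorescence polarization with 1 uM CIB1-GST and 100 nM FITC-alphaIIb peptide in HEPES pH 7.4, NaCl, 5 mM CaCl2, Tween20. Compounds at up to 114 uM final, preincubated with protein 15 min; read after 15 min more at RT.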

The nature of experiment [7]: Primary qHTS for small molecule stabilizers of the endoplasmic reticulum resident proteome: Secreted ER Calcium Modulated Protein (SERCaMP) assay (AID 1508630). In outline:
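GLuc-SERCaMP-expressing SH-SY5Y cells, pretreated 16 h with compound, are challenged with thapsigargin to empty ER calcium stores; after 4 h, coelenterazine is added directly to the medium and luminescence is imaged.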

Another experiment concerns the target Papain (Carica papaya) (UniProt P00784). The experiment in a line: Primary qHTS assay for inhibitors of the protease papain (AID 1645873).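 Note: papain turnover of Z-FR-AMC read as the AMC fluorescence gain over 10 min.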 Note: potency is the fitted concentration of half-maximal effect.

Sequence of Single-stranded DNA cytosine deaminase (Homo sapiens) (Q9GZX7 whole entry, looked up): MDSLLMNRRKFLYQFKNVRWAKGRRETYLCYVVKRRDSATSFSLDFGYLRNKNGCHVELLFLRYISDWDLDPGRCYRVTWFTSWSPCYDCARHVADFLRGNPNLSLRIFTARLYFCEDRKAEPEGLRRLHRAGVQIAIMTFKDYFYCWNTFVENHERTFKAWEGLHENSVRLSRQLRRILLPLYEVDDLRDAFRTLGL
Sequence of Papain (Carica papaya) (P00784 whole entry, looked up): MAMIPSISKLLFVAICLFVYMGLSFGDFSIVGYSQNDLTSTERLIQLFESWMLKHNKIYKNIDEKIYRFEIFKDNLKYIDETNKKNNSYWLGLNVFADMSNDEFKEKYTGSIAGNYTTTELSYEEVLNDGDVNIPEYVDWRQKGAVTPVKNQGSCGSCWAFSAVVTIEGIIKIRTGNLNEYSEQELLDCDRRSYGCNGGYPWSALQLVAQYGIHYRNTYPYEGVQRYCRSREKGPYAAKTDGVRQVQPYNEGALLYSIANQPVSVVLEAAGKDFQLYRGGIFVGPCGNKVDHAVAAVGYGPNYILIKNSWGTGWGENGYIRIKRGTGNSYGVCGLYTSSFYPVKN
Sequence of Calcium and integrin-binding protein 1 (Homo sapiens) (Q99828 whole entry, looked up): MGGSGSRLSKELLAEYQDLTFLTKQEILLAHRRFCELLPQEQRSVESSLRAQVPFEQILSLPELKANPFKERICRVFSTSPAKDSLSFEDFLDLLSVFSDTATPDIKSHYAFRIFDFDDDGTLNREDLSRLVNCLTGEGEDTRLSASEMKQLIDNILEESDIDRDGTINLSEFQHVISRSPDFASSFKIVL

As to `CCCCCCCCCC[Si](C)(C)CCC(=O)NC(Cc1ccc(C)cc1)c1ccccc1` (stereo not given), the Potency result in experiment [1], in experiment [3], in experiment [4], in experiment [5], in experiment [6] and in experiment [7] was “inactive” throughout. In addition, in the experiment with Papain (Carica papaya), the Potency entry was “inactive”. Further, the compound was called inactive in experiment [2].
Regarding `COc1ccc2c(c1)CCC1C2CC[C@@]2(C)C1CC[C@@H]2NCCCCCCN1C(=O)C=CC1=O` (stereo not given in full), the Potency result in experiment [1], in experiment [3], in experiment [4], in experiment [5], in experiment [6] and in experiment [7] was “inactive” in each case. For the same compound, the Potency entry in the experiment with Papain (Carica papaya) was “inactive”. The call in experiment [2] was inactive.
Regarding `CCN(CC)CCOC(=O)c1cc(Cl)c(N)cc1OC`, the Potency result in experiment [1], in experiment [3], in experiment [4], in experiment [5], in experiment [6] and in experiment [7] was “inactive” each time. Also, the Potency result with Papain (Carica papaya) is “inactive”. Also, in experiment [2], the result was inactive.
Regarding `CNC(=O)c1cc2c(cn1)[nH]c1ccccc12`, the Potency entry in experiment [1], in experiment [3], in experiment [4], in experiment [5], in experiment [6] and in experiment [7] was “inactive” throughout. In experiment [2], the result was inactive. Besides, the Potency with Papain (Carica papaya) was 25.1 µM (active).
Turning to `CCCCCC(O)CCCC(=O)O` (stereo not given), the Potency result in experiment [1], in experiment [3], in experiment [4], in experiment [5], in experiment [6] and in experiment [7] was “inactive” in each case. The Potency entry with Papain (Carica papaya) was “inactive”. Also, the outcome in experiment [2] was inactive.
With `CC(N)(Cc1ccc(O)cc1)C(=O)O` (stereo not given), the Potency result in experiment [1], in experiment [3], in experiment [4], in experiment [5], in experiment [6] and in experiment [7] was “inactive” each time. Further, in the experiment with Papain (Carica papaya), the Potency result is “inactive”. Besides, the call in experiment [2] was inactive.
Turning to `COc1ccccc1N1CCN(CCN(C(=O)c2ccc(F)cc2)c2ccccn2)CC1`, the Potency entry (in experiment [1]; in experiment [3]; in experiment [4]; in experiment [5]; in experiment [6]; in the experiment with Papain (Carica papaya)) was “inactive” in each case. Also, the result in experiment [2] was inactive.
For the compound `N[C@H](C(=O)O)[C@H](O)C(=O)O`, the Potency entry in experiment [1], in experiment [3], in experiment [4], in experiment [5], in experiment [6] and in experiment [7] was “inactive” each time. Also, in the experiment with Papain (Carica papaya), the Potency entry was “inactive”. Also, the compound was classed as inactive in experiment [2].
Consider `CN1CC(O)C(O)C(O)C1CO` (stereo not given), for which the Potency result in experiment [1], in experiment [3], in experiment [4], in experiment [5], in experiment [6] and in experiment [7] was “inactive” each time. The Potency entry with Papain (Carica papaya) is “inactive”. For the same compound, in experiment [2], the compound was classed as inactive.
`CC(C)NC[C@H](O)COc1ccc(CC(N)=O)cc1`: the Potency entry in experiment [1], in experiment [3], in experiment [4], in experiment [5], in experiment [6] and in experiment [7] was “inactive” each time. The Potency entry in the experiment with Papain (Carica papaya) is “inactive”. In addition, in experiment [2], the result was inactive.
Take `O=C(O)C1CN(CCCP(=O)(O)O)CCN1` (stereo not given): the Potency result in experiment [1], in experiment [3], in experiment [4], in experiment [5], in experiment [6] and in experiment [7] was “inactive” throughout. Moreover, in the experiment with Papain (Carica papaya), the Potency result was “inactive”. In addition, in experiment [2], the call was inactive.
Take `N=C(N)SCCc1cnc[nH]1`: the Potency result in experiment [1], in experiment [3], in experiment [4], in experiment [5], in experiment [6] and in experiment [7] was “inactive” throughout. Moreover, the Potency result with Papain (Carica papaya) is “inactive”. In addition, the call in experiment [2] was inactive.
For `O=C(O)C1CCNCC1`, the Potency result in experiment [1], in experiment [3], in experiment [4], in experiment [5], in experiment [6] and in experiment [7] was “inactive” in each case. Further, the Potency entry in the experiment with Papain (Carica papaya) is “inactive”. Besides, the compound was classed as inactive in experiment [2].
With `CC(C)NCC(O)COc1ccc(CC(N)=O)cc1` (stereo not given), the Potency result in experiment [1], in experiment [3], in experiment [4], in experiment [5], in experiment [6] and in experiment [7] was “inactive” each time. Moreover, in the experiment with Papain (Carica papaya), the Potency result is “inactive”. Moreover, the result in experiment [2] was inactive.
Consider `C=CC[C@H](N)C(=O)O`, for which the Potency result in experiment [1], in experiment [3], in experiment [4], in experiment [5], in experiment [6] and in experiment [7] was “inactive” in each case. Besides, the Potency result in the experiment with Papain (Carica papaya) was “inactive”. In addition, the compound was classed as inactive in experiment [2].
For the compound `COc1ccccc1N1CCN(CCCCNC(=O)c2ccc3ccccc3c2)CC1`, the Potency entry in experiment [1], in experiment [3], in experiment [4], in experiment [5], in experiment [6] and in experiment [7] was “inactive” in each case. Besides, the Potency entry in the experiment with Papain (Carica papaya) is “inactive”. In experiment [2], the call was inactive.
For the compound `O=C(O)C1CCCNC1` (stereo not given), the Potency entry in experiment [1], in experiment [3], in experiment [4], in experiment [5], in experiment [6] and in experiment [7] was “inactive” each time. The Potency entry in the experiment with Papain (Carica papaya) is “inactive”. Further, in experiment [2], the compound was classed as inactive.
Turning to `CN(CC[C@@H](Oc1ccc(C(F)(F)F)cc1)c1ccccc1)CC(=O)O`, the Potency result in experiment [1], in experiment [3], in experiment [4], in experiment [5], in experiment [6] and in experiment [7] was “inactive” in each case. The Potency entry with Papain (Carica papaya) is “inactive”. Further, in experiment [2], the call was inactive.
As to `Cc1cccc(C(=O)NCN2CCN(c3ccccc3C#N)CC2)c1`, the Potency result in experiment [1], in experiment [3], in experiment [4], in experiment [5], in experiment [6] and in experiment [7] was “inactive” in each case. Also, the Potency result with Papain (Carica papaya) was “inactive”. For the same compound, in experiment [2], the outcome was inactive.
On to `COC1(C2=NCCN2)COc2ccccc2O1` (stereo not given), for which the Potency entry in experiment [1], in experiment [3], in experiment [4], in experiment [5], in experiment [6] and in experiment [7] was “inactive” throughout. Moreover, the Potency result with Papain (Carica papaya) is “inactive”. Further, in experiment [2], the outcome was inactive.
For the compound `NC1CONC1=O` (stereo not given), the Potency entry in experiment [1], in experiment [3], in experiment [4], in experiment [5], in experiment [6] and in experiment [7] was “inactive” each time. Moreover, the Potency result with Papain (Carica papaya) was “inactive”. In addition, the compound was called inactive in experiment [2].
`CC(C)C[C@H](NC(=O)C1OC1C(=O)O)C(=O)NCCCCN=C(N)N` (stereo not given in full): the Potency result in experiment [1], in experiment [3], in experiment [4], in experiment [5], in experiment [6] and in experiment [7] was “inactive” throughout. In the experiment with Papain (Carica papaya), the Potency result is “inactive”. The outcome in experiment [2] was inactive.
For `CCCn1c(=O)c2c(ncn2C)n(CCC)c1=O`, the Potency entry in experiment [1], in experiment [3], in experiment [4], in experiment [5], in experiment [6] and in experiment [7] was “inactive” in each case. For the same compound, the Potency result in the experiment with Papain (Carica papaya) was “inactive”. In addition, the compound was classed as inactive in experiment [2].
For `O=C(c1ccc2c(c1)OCCO2)N1CCCCC1`, the Potency entry in experiment [1], in experiment [3], in experiment [4], in experiment [5], in experiment [6] and in experiment [7] was “inactive” throughout. Moreover, the Potency entry with Papain (Carica papaya) is “inactive”. Further, the compound was called inactive in experiment [2].
`Cn1c(=O)c2c(nc(/C=C/c3cccc(Cl)c3)n2C)n(C)c1=O`: the Potency entry in experiment [1], in experiment [3], in experiment [4], in experiment [5], in experiment [6] and in experiment [7] was “inactive” each time. Further, the compound was classed as inactive in experiment [2]. Besides, the Potency with Papain (Carica papaya) was 3.55 µM (active).
Turning to `CCCn1c(=O)c2[nH]c(-c3ccc(S(=O)(=O)O)cc3)nc2n(CCC)c1=O`, the Potency result in experiment [1], in experiment [3], in experiment [4], in experiment [5], in experiment [6] and in experiment [7] was “inactive” in each case. Moreover, the compound was classed as inactive in experiment [2]. The Potency with Papain (Carica papaya) is 25.1 µM (active).
Take `C=C1C(=O)O[C@@H]2[C@H]3O[C@]3(C)CCC=C(C)CC[C@@H]12`: the Potency in experiment [1] was 14.1 µM (active). Besides, in experiment [2], the outcome was inactive. Also, the Potency entry (in experiment [3]; in experiment [4]; in experiment [5]; in experiment [7]; with Papain (Carica papaya)) was “inactive” throughout.
Consider `CC1=C(C(=O)O)N2C(=O)[C@@H](NC(=O)C(N)C3=CCC=CC3)[C@H]2SC1` (stereo not given in full), for which the Potency result (in experiment [1]; in experiment [3]; in experiment [4]; in experiment [5]; in experiment [6]; with Papain (Carica papaya)) was “inactive” in each case. Further, the compound was classed as inactive in experiment [2].
For `Oc1ccc(/C=C/c2ccc(/C=C/c3ccc(O)cc3)c(Br)c2)cc1`, the Potency result (in experiment [1]; in experiment [3]; in experiment [4]; in experiment [5]; in experiment [6]; in the experiment with Papain (Carica papaya)) was “inactive” each time. The compound was classed as inactive in experiment [2].
Take `Cn1c(=O)c2[nH]c(-c3ccc(S(=O)(=O)O)cc3)nc2n(C)c1=O`: the Potency result in experiment [1], in experiment [3], in experiment [4], in experiment [5] and in experiment [7] was “inactive” each time. Besides, the outcome in experiment [2] was inactive. In the experiment with Papain (Carica papaya), the Potency was 25.1 µM (active).
